3 compounds from PubChem BioAssay (NCI) can be followed below.

Some test systems named below: MOLT-4 leukemia; SR leukemia; OVCAR-8 ovarian; OVCAR-5 ovarian; OVCAR-4 ovarian; SK-OV-3 ovarian; IGROV1 ovarian; OVCAR-3 ovarian; HS 578T breast; NCI/ADR-RES ovarian; T-47D breast; BT-549 breast; MDA-MB-435 melanoma; SW-620 colon; MCF7 breast; HCT-116 colon; HCC-2998 colon; KM12 colon; RPMI-8226 leukemia.
What all share (assay): NCI-60 one-dose screen, 48 h (100 = growth as untreated, 0 = no growth, -100 = all killed)
Holding throughout (details): 10 µM unless noted

Compounds without any hit were thinned out: in the full panel of roughly 83,000, 20% have a hit.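 How to read the values: 0–100, growth inhibition (40 = 60% inhibited); 0, no net growth; -100 to 0, cell death (-40 = 40% of starting cells died; -100 = all dead).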 Unmarked numbers belong to inactive results. Calls of active or inactive are those of the source. The calls were made as follows: active = growth percent below 10; inactive = the rest.

With `O=C(NC1=NCC[Se]1)c1ccccc1O`, the growth was 30.3% in the assay on MOLT-4 leukemia; 19% in the assay with SR leukemia; 47.4% in the assay on OVCAR-8 ovarian; 53.3% in the assay with OVCAR-5 ovarian; 71.1% in the assay on OVCAR-4 ovarian; 135% with SK-OV-3 ovarian. For the same compound, the growth with IGROV1 ovarian was -8.34% (active); in the assay on OVCAR-3 ovarian it was 69.8%; with HS 578T breast, 35.5%; in the assay with NCI/ADR-RES ovarian, 21.5%; in the assay on T-47D breast, 79.4%; in the assay with BT-549 breast, 82.1%. Besides, the growth in the assay with MDA-MB-435 melanoma is 48.3%; with SW-620 colon, 72.9%; with MCF7 breast it was 51.4%; in the assay on HCT-116 colon, 20.3%; with HCC-2998 colon, 90%; in the assay on KM12 colon, 71.5%.
For `O=S(=O)(c1ccc(O)cc1)c1ccccc1O`, the growth was 103% with MOLT-4 leukemia; 103% in the assay on SR leukemia; 99.8% in the assay with RPMI-8226 leukemia; 102% with OVCAR-8 ovarian; 116% with OVCAR-4 ovarian; 107% in the assay with SK-OV-3 ovarian. For the same compound, the growth is 117% with IGROV1 ovarian; 110% in the assay on OVCAR-3 ovarian; 104% in the assay with HS 578T breast; 102% in the assay with T-47D breast; 110% in the assay on MDA-MB-435 melanoma; 106% in the assay on SW-620 colon. Also, the results for the growth in the assay with MCF7 breast and with KM12 colon were 104% and 107%, respectively.
`C[C@]12CCC3[C@@H](C[C@@H]4SC(Nc5ccccc5)=N[C@@]45CC(=O)CC[C@]35C)[C@@H]1CCC2=O` (stereo not given in full): the growth in the assay on MOLT-4 leukemia is -5.8% (active); in the assay with SR leukemia, -5.37% (active); in the assay with OVCAR-8 ovarian, -5.35% (active); with OVCAR-5 ovarian, 31.2%; in the assay with OVCAR-4 ovarian it was 31.7%; in the assay on SK-OV-3 ovarian, 56.9%. Further, the growth with IGROV1 ovarian is -11.3% (active); in the assay on OVCAR-3 ovarian it was -9.98% (active); with HS 578T breast it was 41%; in the assay with NCI/ADR-RES ovarian it was 9.86% (active); in the assay with T-47D breast it was -27.4% (active); in the assay on BT-549 breast, -19.9% (active). In addition, the growth in the assay on MDA-MB-435 melanoma was 1.11% (active); in the assay on SW-620 colon, -17.9% (active); in the assay on MCF7 breast, 15.4%; in the assay with HCT-116 colon, -85.5% (active); in the assay with HCC-2998 colon, -32.7% (active); with KM12 colon, 23.2%.
